Compound activity deposited in PubChem BioAssay by The Scripps Research Institute Molecular Screening Center.
TTR transcr act: TTR transcription activation, primary screen. activation, % at 16.7 µM. SH-SY5Y TTR promoter Gaussia luciferase, luminescence; 100% = recombinant luciferase protein wells. 92,000 tested, 1.3% active;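 active = activation above the mean of all tested compounds plus 3 SD, cut at about 9.5% in these data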;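 also: cells exposed to compounds for one day before reading; 0% = median of all test compound wells on the plate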
TTR inh HuH7: counter-screen for TTR activators: TTR transcription inhibitors in HuH7 cells. shares compounds with TTR transcr act. HuH7 TTR promoter-Gaussia luciferase reporter, luminescence. inhibition, % at 16.7 µM. 1,100 tested, 4% active. AID 1117279;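 active = average inhibition above the solvent-only control wells' mean plus 3 SD, cut at about 15% in these data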;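 also: 0% = cells with DMSO only and 100% = cells with inhibitor control FD; inhibitors lower well luminescence so higher value means more inhibition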
TTR act confirm: confirmation of human transthyretin transcription activators; shares compounds with TTR transcr act; SHSY5Y TTR promoter Gaussia luciferase, luminescence; 100% = purified Lucia enzyme wells, no cells; activation, % at 16.7 µM; 1,100 tested, under 10 active; AID 1117280;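 active = mean activation above a set limit taken from the earlier primary screen, cut at about 11% in these data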;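 also: 0% = DMSO-treated cells and 100% = recombinant Lucia luciferase without cells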
Numbers without * were called inactive. The full list was thinned out, with hits kept by preference.

SMILES | TTR transcr act | others
CCC(CC)NC(=O)CSc1nnc(-c2ccc(OC)cc2)n1C(C)C | 1
CC1(C(=O)Nc2ccc3ccccc3c2)CCC(=O)N1CC(F)(F)F (stereo not given) | 13* | TTR inh HuH7=-14;TTR act confirm=1
CCOC(=O)C1C(=O)CC(C)(O)C(C(=O)OCC)C1c1ccc(OC)cc1 (stereo not given) | -1
COC(=O)[C@]12C[C@H](CC(=O)NCCC(C)C)C(=O)N(Cc3ccc(Cl)cc3Cl)C1=C[C@H](C1CCCC1)O[C@@H]2C | 0
COC(=O)[C@]12C[C@H](CC(=O)NCCCCc3ccccc3)C(=O)N(Cc3ccccc3)C1=C[C@H](COCc1ccccc1)O[C@@H]2C | -1
Cc1onc(C(=O)N2CCN(C(c3ccc(Cl)cc3)c3ccc(Cl)cc3)CC2)c1[N+](=O)[O-] | -1
N/C(CCN1CCOCC1)=N/O | 10* | TTR inh HuH7=-16;TTR act confirm=0
Nn1c(-c2ccccc2)nc2ccccc2c1=O | 3
CC1=C2C3OC(=O)C(C)[C@@H]3CC[C@](C)(O)C2C2C3C4C5(C12)[C@H]1OC(=O)[C@@H](C)C1CC[C@]4(C)O[C@]5(C)[C@@H]3O (stereo not given in full) | 3
CN(C)CCCNC(=O)C[C@@H]1CC[C@@H]2[C@H](COc3ccc(NC(=O)c4cccc(F)c4)cc3C(=O)N2C)O1 | 0
O=C1CC(c2ccccc2)CC(=O)N1c1ccccc1 | 1
CCC(C)CCN1C(N(C)C)=NC[C@@H]1Cc1ccccc1 (stereo not given in full) | 1
O=C(Nc1ccc(F)cc1)OCc1cn(Cc2cc(F)cc(F)c2)nn1 | 2
O=C(c1ccoc1)N1CCN(c2cc(-c3ccco3)nc3cc(-c4ccco4)nn23)CC1 | -2
Cc1nc(-c2nnc(SCC(=O)Nc3ccc(Cl)cc3)n2C)cs1 | 23* | TTR inh HuH7=-24;TTR act confirm=0
COc1ccc(Cn2ccc3ccc(-c4ccc5ccn(C(=O)c6cccc(OC)c6)c5c4)cc32)cc1 | -1
Cc1cc(C)cc([C@H]2C[C@]34CN(Cc5ccccc5)S(=O)(=O)[C@H]3C[C@H]2O4)c1 | -1
CC(C)(C)OC(=O)N1CCC(N[C@@H](Cc2ccccc2)C(=O)NCC(c2ccccc2)c2ccccc2)(C(=O)NC2CCCCC2)CC1 | 2
C[C@H]1[C@H](NC(=O)c2ccc(Cl)c(C(F)(F)F)c2)CC[C@@]23CCCN2C(=O)CCC[C@@H]13 | -1
CC(=O)c1cccc(N(CC(=O)Nc2ccc(S(=O)(=O)N3CCCC3)cc2)S(C)(=O)=O)c1 | -1
Cn1cccc1C(=O)NC(=O)COC(=O)C12CC3CC(CC(O)(C3)C1)C2 | 11* | TTR inh HuH7=-6;TTR act confirm=-1
CN(C)C(=S)NC(=O)C12CC3CC(C)(CC(C)(C3)C1)C2 | -2
Cn1c(=O)cc(OCCCC(=O)Nc2cc(C(F)(F)F)ccn2)c2ccccc21 | 2
N#CCCN(Cc1cccnc1)C(=S)NC1CC2C=CC1C2 (stereo not given) | 10* | TTR inh HuH7=-9;TTR act confirm=1
COC(=O)C1=C(C(=O)OC)[C@@]2([C@@H](Cc3ccc(C)cc3)Nc3ccccc3)C=C[C@@H]1O2 | -7
SMILES | TTR transcr act | others
C/C(=N\O)c1ccn(S(=O)(=O)c2ccc(Cl)cc2)c1 | 26* | TTR inh HuH7=-23;TTR act confirm=4
CS(=O)(=O)N1CCC(C(=O)Nc2cccc(C(F)(F)F)c2)CC1 | 0
COc1ccc(Cn2ccc3ccc(-c4ccc5ccn(C(=O)C6CCC6)c5c4)cc32)cc1 | 1
CC(=O)c1cccc(NC(=O)/C(=C/c2ccncc2)NC(=O)c2ccccc2)c1 | 1
O=S1(=O)CCOC[C@H](Cc2ccccc2)N1Cc1cccc(F)c1 | 0
Cc1ccc(C(=O)CNc2ccc(C)cc2C)cc1 | 5
CC(=O)Nc1ccc(S(=O)(=O)N2CCNC(=O)C2)cc1 | 2
C#CCNC(=O)CSCc1nc(-c2ccc(OCC)cc2)oc1C | 1
COC(=O)[C@]12C[C@H](CC(=O)NCc3cccc4ccccc34)C(=O)N(Cc3cccc4ccccc34)C1=C[C@H](C1CCCC1)O[C@@H]2C | 1
COc1ccc(OCC(=O)Nc2ccc(N3CCCCC3)cc2)cc1 | 1
CCn1c2ccc(CC(=O)O)cc2c2cc(CC(=O)O)ccc21 | 0
CCC[C@H]1[C@@H](OC(=O)NCc2ccc(OC)c(OC)c2)CC[C@@]23CCCN2C(=O)CCC[C@@H]13 | 0
C[C@H](CO)N1C[C@H](C)[C@@H](CN(C)S(=O)(=O)c2ccccc2)OCc2cn(nn2)CCCC1=O | -2
COC(=O)[C@]12C[C@H](CC(=O)NCCCN3CCCC3=O)C(=O)N(Cc3ccc4c(c3)OCO4)C1=C[C@H](C(C)C)O[C@@H]2C1CC1 | 0
CC1CC1C(=O)OCC(=O)Nc1ccc(N=Nc2ccccc2)cc1 (stereo not given) | -2
N#CN1CCC(NS(=O)(=O)c2ccc(F)cc2)C1 (stereo not given) | 5
O=C(Cn1c(=O)c2cccn2c2cccnc21)NCCCN1CCN(c2ccccc2)CC1 | -1
O=C(NCCc1ccccc1)c1c(O)c2ccccc2[nH]c1=O | 2
COc1ccc(OC)c(/C=C2\SC(=S)N(C(C(=O)O)c3ccccc3)C2=O)c1 (stereo not given) | 16* | TTR inh HuH7=11;TTR act confirm=-1
CCCC(=O)OC[C@H]1CN([C@H](C)c2ccccc2)S(=O)(=O)c2c(F)cccc2O1 | -2
CCCCn1nc2cc(C(=O)N(CC)c3ccc(OC)cc3)ccc2c1OCC | 13* | TTR inh HuH7=-7;TTR act confirm=0
COc1ccc(N2CCN(C(=O)c3ccncc3)CC2)cc1 | -1
COc1ccccc1N(C(=O)c1snc(C(N)=O)c1N)C(C(=O)NCCC(C)C)c1ccco1 (stereo not given) | -1
O=C(C1CCN(c2nnnn2-c2ccccc2)CC1)N1CCN(c2ccccc2)CC1 | -1
CCCNC(=O)c1ccc(N2CCC3(CC2)CC(c2cccc(Br)c2)=NO3)c(NC(=O)c2ccc(Br)cc2)c1 | 0
SMILES | TTR transcr act | others
CCC[C@H]1[C@@H](N(C)Cc2cccs2)CC[C@@]23CCCN2C(=O)CCC[C@@H]13 | 0
Cc1c(C(=O)N(Cc2ccc(N(C)C)cc2)C2CCS(=O)(=O)C2)oc2ccccc12 (stereo not given) | 0
CCOC(=O)C1CCN(C(=O)Cn2nc(C)n3nc(-c4ccc(OC)cc4)cc3c2=O)CC1 | 11* | TTR inh HuH7=-6;TTR act confirm=-1
C[C@@H]1CN([C@H](C)CO)S(=O)(=O)c2ccc(C#Cc3ccccc3)cc2O[C@H]1CN(C)C(=O)Nc1ccc2c(c1)OCO2 | -2
COC(=O)c1ccc(Cn2ccc3ccc(-c4ccc5ccn(C(=O)c6ccc(C)cc6)c5c4)cc32)cc1 | -1
CCSc1nc2ccccc2n1S(=O)(=O)c1ccccc1 | 30* | TTR inh HuH7=4;TTR act confirm=0
CCC[C@H]1[C@@H](NCc2cccs2)CC[C@@]23CCCN2C(=O)CCC[C@@H]13 | 2
CC1(C)OC2OC(COC(=O)c3ccc([N+](=O)[O-])cc3)C3OC(C)(C)OC3C2O1 (stereo not given) | 0
COC(=O)[C@]12C[C@H](CC(=O)NCc3cccc(C(F)(F)F)c3)C(=O)N(Cc3ccco3)C1=C[C@H](COCc1ccccc1)O[C@@H]2C | 0
O=C(NNc1cc(N2CCOCC2)nc(N2CCOCC2)n1)c1ccc(Cl)c(Cl)c1 | 2
COc1ccc(C2c3c(ccc4ccccc34)Oc3ncn4nc(-c5ccco5)nc4c32)cc1 (stereo not given) | 3
COc1ccc(Cl)cc1C(=O)NNC(=O)COC(=O)c1cccs1 | 10* | TTR inh HuH7=-6;TTR act confirm=-1
O=C(COC(=O)c1ccccn1)NCCc1ccc(Cl)cc1 | 11* | TTR inh HuH7=-8;TTR act confirm=0
COCC(=O)N(c1ccc(C(C)(C)C)cc1)C(C(=O)NC(C)(C)C)c1cccnc1 (stereo not given) | 2
